Compound activity (PubChem BioAssay)
PHOSPHO1 block: blocks human PHOSPHO1 phosphatase activity | Q8TCT1 | recombinant PHOSPHO1, absorbance phosphatase assay | inhibition, % at 13.3 µM | actives 1.1% (n = 290,000) | AID 1565; in the data active = inhibition above about 60%
PABP polyA inh: blocks human PABP binding to poly(A) RNA | fluorescence polarization | actives 1% (n = 290,000) | calls only at 35 µM | P11940;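 also: calls also rest on retests at 20 µM and on dose response follow-up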
eIF4H FP inh: inhibitors of RNA binding by human eIF4H. Q15056. eIF4H fluorescence polarization binding assay. inhibition, % at 35 µM. actives 0.94% (n = 290,000). AID 2012;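 also: calls also rest on retests at 20 µM and on dose response follow-up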
PABP1 MLLE inh: inhibitors of microRNA-mediated deadenylation, human PABP1 MLLE binding | GST-MLLE / FITC-PAM2 fluorescence polarization | inhibition, % at 20 µM | actives 0.36% (n = 360,000); in the data active = inhibition above about 35%, passing the limit was not always enough;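 also: plate controls were DMSO wells with GST-MLLE for no effect and wells lacking GST-MLLE protein for full effect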
APOBEC3A inh: inhibitors of human APOBEC3A DNA deaminase; AID 493011; actives 0.41% (n = 330,000); P31941; recombinant A3A, FAM/TAMRA ssDNA deamination fluorescence; inhibition, % at 20 µM;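 active = at least 40% inhibition at 20 µM here, with at most 30% in a related deaminase screen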;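 also: plate controls were A3A with DMSO for no effect and wells lacking A3A enzyme for full effect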
Target sequence (P31941 whole entry, looked up): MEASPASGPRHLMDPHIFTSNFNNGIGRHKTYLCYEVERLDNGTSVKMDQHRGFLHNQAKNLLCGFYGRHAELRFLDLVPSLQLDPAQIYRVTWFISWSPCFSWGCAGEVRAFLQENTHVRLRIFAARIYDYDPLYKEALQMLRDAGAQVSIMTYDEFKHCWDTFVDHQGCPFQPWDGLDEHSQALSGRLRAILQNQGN
APOBEC3G inh: blocks human APOBEC3G single-stranded DNA deamination | actives 0.28% (n = 330,000) | recombinant A3G, ssDNA deamination FAM/TAMRA fluorescence | Q9HC16 | inhibition, % at 20 µM | AID 493012;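 active = inhibition of at least 40% at 20 µM, with no more than 30% in the related APOBEC3A deaminase screen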;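 also: plate controls were DMSO wells with A3G for no effect and wells lacking A3G enzyme for full effect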
Target sequence (Q9HC16 whole entry, looked up): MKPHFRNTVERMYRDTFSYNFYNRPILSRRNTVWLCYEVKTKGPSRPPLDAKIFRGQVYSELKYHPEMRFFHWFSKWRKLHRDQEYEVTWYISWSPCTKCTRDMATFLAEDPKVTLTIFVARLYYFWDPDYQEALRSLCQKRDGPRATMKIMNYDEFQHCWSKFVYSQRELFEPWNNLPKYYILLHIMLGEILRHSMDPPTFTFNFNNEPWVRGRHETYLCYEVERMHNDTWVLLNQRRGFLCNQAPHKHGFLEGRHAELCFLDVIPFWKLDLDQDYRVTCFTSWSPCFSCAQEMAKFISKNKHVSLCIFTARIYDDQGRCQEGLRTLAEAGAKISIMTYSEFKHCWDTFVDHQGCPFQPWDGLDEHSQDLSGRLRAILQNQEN
* marks the source's active call; other numbers are inactive results; i = inactive; ? = inconclusive; · = no result given; + = active, no number. Sampled rows, rich in hits. Any-hit rate of the full collection: about 2.6%. Unless noted, no rule for the calls is given here.

SMILES | PHOSPHO1 block | PABP polyA inh | eIF4H FP inh | PABP1 MLLE inh | APOBEC3A inh | APOBEC3G inh
Cc1ccc(C(=O)NCc2ccco2)c(C)c1 | -2 | i | -1 | 5 | -3 | -1
COc1ccc(N/N=C(/C)c2cnnc(-c3ccccc3)n2)cc1 | -7 | i | 16 | -91 | 3 | 24
Cc1ccc2nc3sc(C(=O)NCc4ccco4)c(N)c3cc2c1 | -32 | i | 31 | -6 | 7 | 14
O=C(N/N=C/c1ccc(F)cc1)c1cc(-c2ccco2)nc2ccccc12 | -15 | + | 90* | -18 | 93 | 85
CC1=NN(c2ccccc2)C(=O)C1C(=S)SC1CC(=O)NC1=O (stereo unspecified) | · | · | · | 49* | · | ·
CC(C)OC(=O)CC(=O)c1sc2nc3c(cc2c1N)CN(C)CC3 | 82* | ? | ? | · | 6 | 18
O=C(NCCN1CCCC1)c1cccc(Cl)c1 | 60* | i | 3 | -1 | 0 | -5
S=C(NN=C1C2CC3CC(C2)CC1C3)Nc1ccccc1 | 92* | i | 10 | 16 | -1 | -5
CCc1ccccc1N1CSC2=C(C#N)C(c3ccccc3F)CC(=O)N2C1 (stereo unspecified) | 61* | + | 78* | -29 | -4 | 26
COc1ccccc1/C=N/NC(=O)c1ccc(NC(=O)c2cccc([N+](=O)[O-])c2)cc1 | 16 | i | 2 | · | -3 | -6
CCN(CCCNC(=O)C1CCN(S(=O)(=O)CC)CC1)c1ccccc1 | -6 | i | -4 | -1 | -7 | -3
O=[N+]([O-])c1c(Nc2ccccc2)ccc2nonc12 | -22 | i | -5 | 8 | 0 | 4
C=CCc1c(C)nc(-c2ccccc2)nc1Nc1ccccc1O | 13 | + | 69 | 0 | -1 | -3
CCN(CCNCC(O)COCc1ccc(Cl)cc1)c1cccc(C)c1 (stereo unspecified) | 7 | i | 14* | 1 | -3 | -14
CCCCN(C(=O)c1cc2ccccc2o1)c1c(N)n(CC(C)C)c(=O)[nH]c1=O | -14 | i | -4 | -5 | -1 | -5
COc1cnc(SCC(=O)O)[nH]c1=O | 0 | + | 7 | 22 | 0 | 0
Cc1ccc(S(=O)(=O)NCC(=O)OCc2nnc(-c3ccccc3)o2)cc1 | 65* | i | -7 | 12 | -1 | -4
Cc1cccc(NC(=S)NNC(=S)NCc2ccccc2)c1 | 78* | i | 79 | 31 | -4 | 8
COC(=O)Cc1ccc(NC(=O)c2ccc(Br)o2)cc1 | 4 | i | -2 | 8 | 3 | -2
O=C(CSc1n[nH]c(=O)[nH]c1=O)Nc1ccc(Br)cc1Br | · | · | · | 9 | -2 | -5
CCc1nc(SCC(=O)c2ccccc2)c2ccccc2n1 | 41 | i | 4 | 41* | -1 | 17
O=c1c(C(c2ccc(O)cc2)c2c(O)nc3n(c2=O)CCCS3)c(O)nc2n1CCCS2 | 65* | i | 59 | 35 | 25 | 11
COc1ccc(/C=C2/NC(=O)N(Cc3ccccc3F)C2=O)cc1OC | 32 | + | ? | -3 | -2 | -11
COc1ccc2[nH]c3c(=O)n(Cc4ccc(C(=O)NCC5CCCO5)cc4)c(=S)[nH]c3c2c1 (stereo unspecified) | -20 | + | 61* | -36 | -4 | 3
O=C(c1ccc(S(=O)(=O)N2CCCC2)cc1)N1CCCCC1 | · | · | · | -8 | 4 | -3
SMILES | PHOSPHO1 block | PABP polyA inh | eIF4H FP inh | PABP1 MLLE inh | APOBEC3A inh | APOBEC3G inh
CCOc1ccc(C(c2nnnn2C(C)(C)C)N2CCN(C(=O)c3ccco3)CC2)cc1 (stereo unspecified) | -120 | i | -6 | 15 | -3 | -8
CCCCCCC(=O)N(O)C1CC(=O)N(c2ccc(Cl)cc2)C1=O (stereo unspecified) | 16 | i | -12 | 23 | -5 | 41*
O=C(NN1C(=O)/C(=C/C=C/c2ccco2)SC1=S)c1ccccc1O | 86* | + | 94* | -78 | 96 | 87
Cc1cc2cc(CNC(=O)COc3ccccc3)ccc2n1C | 42 | i | 9 | 50* | -7 | -3
CCc1cccc(CC)c1C(OC(C)=O)c1cccnc1 (stereo unspecified) | · | · | · | 1 | -1 | -4
CN1c2ccsc2C(O)=C(C(=S)Nc2ccccc2)S1(=O)=O | 94* | i | 44 | 28 | -2 | -2
Cc1ccc(Cn2c(=N)c(C(=O)NCC3CCCO3)cc3c(=O)n4ccccc4nc32)cc1 (stereo unspecified) | 26 | i | 3 | -12 | -3 | -13
CN1CCC(N(C)C(=O)/C(C#N)=C\c2ccc(OC(F)F)cc2)CC1 | · | · | · | 28 | · | ·
CN(C(=O)c1ccc(F)cc1)c1ccccc1C(=O)NCc1ccccc1 | 34 | i | 5 | 3 | -3 | -1
CC(=O)N/C(=N\c1nc(C)cc(C)n1)Nc1ccc2ccccc2c1 | 3 | i | -16 | 18 | -1 | -4
COc1ccc(/C=C2\Sc3ccc(C(=O)N4CCCC4)cc3N(C)C2=O)cc1OC | 18 | · | · | 38* | -3 | -6
COc1ccc(-c2nc(C)ncc2-c2csc(C)n2)c(O)c1 | 3 | + | 73* | 13 | 8 | -1
CCOC(=O)c1cc2c(=O)n3cccc(C)c3nc2n(C)c1=N | 17 | + | 96* | · | · | ·
COc1cccc(C(=O)Nc2ccc(C3CC3(Cl)Cl)cc2)c1 (stereo unspecified) | 29 | i | + | -5 | -3 | -5
O=S(=O)(c1cccc(Cn2nnc(-c3ccccc3)n2)c1)N1CCOCC1 | · | · | · | 5 | -5 | -6
CSc1ccc(C2NC(=O)c3ccccc3N2)cc1 (stereo unspecified) | · | · | · | 3 | 1 | 0
O=c1cc(-c2cc3ccccc3o2)c2cc(O)ccc2o1 | 11 | + | 80* | 0 | 5 | 2
COc1ccccc1C(=O)NCCn1ccc2ccccc21 | -27 | i | -10 | 43* | -11 | -6
CC1(c2ccccc2)NC(=O)N(CC(=O)Nc2ccc(N3CCOCC3)cc2N2CCOCC2)C1=O (stereo unspecified) | · | · | · | -10 | 1 | 0
Nc1nc(-c2cccc(F)c2)cs1 | 17 | i | -14 | 39* | -2 | -6
CC(C)c1ccc(NC(=O)CCCN2C(=S)NC(C)(C)CC2C)cc1 (stereo unspecified) | -65 | i | -6 | -85 | -1 | -4
Clc1ccccc1Nc1ncnc2c1nnn2Cc1ccccc1 | -6 | i | -4 | -9 | -3 | -3
C[C@@H]1CN([C@H](C)CO)S(=O)(=O)c2ccc(C#Cc3ccccc3F)cc2O[C@@H]1CN(C)C(=O)Cc1ccccc1 | · | · | · | -3 | · | ·
N#Cc1ccsc1NC(=O)COC(=O)CCCSc1nc2ccccc2s1 | 11 | + | 102* | -18 | 2 | 3
COc1cccc(-c2cnc3cccnn23)c1 | · | · | · | 4 | · | ·
COc1ccc(NC(=O)C2CC(=O)N(c3ccccc3F)C2)cc1S(=O)(=O)N1CCCCC1 (stereo unspecified) | · | · | · | -14 | · | ·
O=[N+]([O-])c1cc2ccccc2c(O)c1O | · | · | · | 41* | · | ·
